The values below come from PubChem BioAssay (NCATS).

The target of experiment [1] is Luciferin 4-monooxygenase (Photinus pyralis) (UniProt P08659). The experiment can be described thus: Biochemical firefly luciferase enzyme assay for NPC (AID 624030).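 Also: purified P. pyralis luciferase at 10 nM with luciferin and ATP substrate; 0% = DMSO and -100% = full luciferase inhibition by PTC124 control; nearly all actives have a fitted effect of over 70% in size.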 The method in brief: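 Purified P. pyralis luciferase at 10 nM in 50 mM Tris Acetate (final), luminescence read within 5 minutes of enzyme addition to compounds. Activity normalised to PTC124 versus DMSO; concentration-response curves classed by r2, magnitude and activity.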

The nature of experiment [2]: qHTS Assay for Identifying Gametocytocidal Compounds (AID 743244). Also: potency is read from the fitted curve at half-maximal effect.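 As to max response: % is scaled to controls: 0 for no effect and ±100 for the full control effect; actives lower the fluorescent signal which means gametocytes are killed.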 The note with it: P. falciparum 3D7 stage III-V gametocytes, alamarBlue, 72 h; max response: stronger effect = lower value. The method in brief: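 Stage III–V gametocytes of P. falciparum 3D7 were seeded at 20,000 cells/well onto pre-dispensed compounds. After 72 h, 37 °C, 5% CO2, alamarBlue was added for another 24 h.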

Experiment [3] is described as follows: P-glycoprotein substrates identified in KB-8-5-11 adenocarcinoma cell line, qHTS therapeutic library screen (AID 1346987). Also: nearly all actives have a fitted effect of over 65% in size. Also: potency is read from the fitted curve at half-maximal effect. A digest of the protocol: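 Compounds are pinned in dose-response onto KB-8-5-11 cells (500 cells/well, colchicine-free medium) and left 72 h at 37 degree C. CellTiter-Glo luminescence then yields AC50 values.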
Experiment [4] addresses Cytochrome P450 2D6 (Homo sapiens) (UniProt P10635). The experiment can be described thus: Cytochrome P450 family 2 subfamily D member 6 (CYP2D6) small molecule antagonists: luciferase biochemical (cell-free) qHTS assay (AID 1645840; active = well fitted curve in the direction sought with a large enough effect in the repeat runs; an effect the other way counts as inactive or inconclusive; also: potency is read from the fitted curve at half-maximal effect; nearly all actives have a fitted effect of over 55% in size). The method in brief: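 P450-Glo CYP2D6 system: proluciferin substrate converted by enzyme to luciferin, read by luminescence proportional to activity. Enzyme-substrate mix with compound 10 min at room temperature, then NADPH regeneration 1 h before detection reagent.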

Experiment [5] has as its target Cytochrome P450 2C9 (Homo sapiens) (UniProt P11712). The experiment can be described thus: Cytochrome P450 family 2 subfamily C member 9 (CYP2C9) small molecule antagonists: luciferase biochemical (cell-free) qHTS assay (AID 1645842; active = well fitted curve in the direction sought with a large enough effect in the repeat runs; an effect the other way counts as inactive or inconclusive; also: potency is read from the fitted curve at half-maximal effect; nearly all actives have a fitted effect of over 55% in size). The method in brief: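 P450-Glo CYP2C9 system: proluciferin substrate with enzyme in mix containing 0.4% BSA, 10 min at room temperature, then NADPH regeneration solution added and incubated 1 h at 37C. Detection reagent stopped reaction; luminescence read after 20 min as RLU.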

Another experiment has as its system KB-3-1. The experiment can be described thus: Cytotoxic Profiling of Annotated Libraries Using Quantitative High-Throughput Screening (AID 1296008). Also: % is scaled to controls: 0 for no effect and ±100 for the full control effect; nearly all actives have a fitted effect of over 60% in size. The note with it: Five cell lines viability, CellTiter-Glo ATP luminescence, 48-72 h; max response: stronger effect = lower value. The method in brief:
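Cells exposed to compounds for 48 or 72 hr at 37 degrees Celsius. Viability read as ATP-coupled luminescence with CellTiter-Glo after 10 min at room temperature.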

A short description of experiment [6]: Drug repurposing screens with cells derived from glioblastoma tumor samples (AID 1345199). Also: % is scaled to controls: 0 for no effect and ±100 for the full control effect; nearly all actives have a fitted effect of over 40% in size. The note with it: GBM patient neurospheres viability, ATP luminescence, 48 h; Potency: tumour line A; series mostly up to 45.9 µM. The method in brief: (§1)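 Primary testing used CD133+ neurospheres from four GBM patients, seven concentrations, 48 h exposure and ATP-based viability; confirmation added three slower-growing patient lines.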

A further experiment deals with astro. Described as above. The note with it: viability, ATP luminescence, 48 h; series mostly up to 45.9 µM. A digest of the protocol:
as §1

Another experiment concerns the target Furin (Homo sapiens) (UniProt P09958). The experiment can be described thus: Furin counterscreen qHTS for Zika virus inhibitors (AID 1347149).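 Also: purified recombinant full-length human furin enzyme at 5 nM; fluorescence gain from furin cutting a BOC-RVRR-AMC peptide substrate over 15 min; top concentration of the series differs between compounds; plate controls were no-inhibitor control for no effect and no-enzyme control for full effect; nearly all actives have a fitted effect of over 70% in size.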 The method in brief: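 Counterscreen measures cleavage of 2 microM BOC-RVRR-AMC, below its ~15 microM Km, by 5 nM full-length human furin at pH 7.0 after a 15-min compound preincubation. Inhibition derives from the 15-min fluorescence increase at 37C.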

Experiment [7] concerns Zika virus NS2B-NS3 protease (unlinked). The experiment can be described thus: Optimization of GU AMC qHTS for Zika virus inhibitors: Unlinked NS2B-NS3 protease assay (AID 1347151).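 Also: 0% = no-inhibitor control and -100% = no-enzyme control; nearly all actives have a fitted effect of over 80% in size.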 The method in brief:
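Fluorescence gain (340/450 nm) over 15 min at room temperature, ~20% conversion, gave percent inhibition fitted to a 4-parameter Hill equation; enzyme was unlinked NS2B-NS3 (25 nM final), pH 8.0 Tris buffer.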

A short description of experiment [8]: Vero cells viability qHTS for Zika virus inhibitors (AID 1347167). Also: % is scaled to controls: 0 for no effect and ±100 for the full control effect. The method in brief:
(§2)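 qHTS titration; 24-48 h compound exposure, 37 degrees C/5% CO2; DMEM, 4% FBS; CellTiter Glo ATP luminescence.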

The nature of experiment [9]: HepG2 cells viability qHTS for Zika virus inhibitors (AID 1347168). Also: % is scaled to controls: 0 for no effect and ±100 for the full control effect. A digest of the protocol:
as §2

Experiment [10] in a line: Primary qHTS for Huh7 cytotoxicity: counterscreen for inhibitors of MERS-S pseudotyped particle cell entry (AID 1479147; calls by dose curve). The note with it: outcome: dose series up to 57.1 µM unless noted.
Experiment [11] can be described thus: Primary qHTS for Vero E6 cytotoxicity: counterscreen for inhibitors of SARS-S pseudo-typed particle cell entry (AID 1479150; calls by dose curve). The note with it: outcome: dose series up to 57.1 µM unless noted.
The nature of experiment [12]: Cytotoxicity counterscreen for inhibitors of SARS-CoV-2 cell entry (AID 1645845; calls by dose curve; also: nearly all actives have a fitted effect of over 50% in size). The method in brief: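 Counterscreen run in the same HEK293-ACE2 line as the pseudotyped-particle entry assay, without particles. Viability after 48 h at 37 C was read as ATP luminescence, scaled between cell-containing and cell-free wells.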
Experiment [13] has as its target Glutathione peroxidase 1 (Homo sapiens) (UniProt P07203). The experiment can be described thus: Primary qHTS Assay for Inhibitors of Recombinant Selenoprotein Glutathione Peroxidase 1 (GPX1) (AID 1845191). Also: % is scaled to controls: 0 for no effect and ±100 for the full control effect; nearly all actives have a fitted effect of over 65% in size. A digest of the protocol:
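GR-coupled readout: NADPH consumption tracked by fluorescence, ex 340/em 450 nm, at t=0 and after 15 min at RT. Final mix 10 nM GPX1, 1 mM GSH, 0.5 mM CHP, 0.5 mM NADPH, 100 nM GR, 0.01% BSA, following 30 min enzyme–compound preincubation.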

For experiment [14], the target named is Phospholipid hydroperoxide glutathione peroxidase GPX4 (Homo sapiens) (UniProt P36969). Put plainly: Primary qHTS Assay for Inhibitors of Recombinant Selenoprotein Glutathione Peroxidase 4 (GPX4) (AID 1845192). Also: nearly all actives have a fitted effect of over 65% in size. As to activity change, negative = inhibition: % is scaled to controls: 0 for no effect and ±100 for the full control effect. A digest of the protocol: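 Steps: GPX4 plus compound, 30 min RT; add GR/GSH/NADPH master mix; start with cumene hydroperoxide; read 340/450 nm fluorescence at 0 and 15 min. Finals were 200 nM GPX4, 1 mM GSH, 0.5 mM CHP, 0.5 mM NADPH, 100 nM GR.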

A short description of experiment [15]: Primary qHTS for inhibitors of MERS-S pseudo-typed particle cell entry (AID 1479149; calls by dose curve; also: nearly all actives have a fitted effect of over 60% in size; as to activity change, negative = inhibition: % is scaled to controls: 0 for no effect and ±100 for the full control effect).
Experiment [16] is described as follows: Primary qHTS to identify inhibitors of SARS-CoV-2 cell entry (AID 1645846; calls by dose curve; also: nearly all actives have a fitted effect of over 45% in size). The note with it: activity change, negative = inhibition: at 57.1 µM (top of the series) unless noted. A digest of the protocol: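 Entry measured by luciferase signal 48 h after adding SARS-CoV-2-S pseudotyped MLV particles to HEK293-ACE2 cells preincubated 1 h with compounds. Normalisation: bald particles and spike particles.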

Experiment [17] is described as follows: Primary qHTS for inhibitors of SARS-S pseudo-typed particle cell entry (AID 1479145; calls by dose curve; also: % is scaled to controls: 0 for no effect and ±100 for the full control effect; nearly all actives have a fitted effect of over 45% in size).

Results filed as inconclusive are left out. Activity calls are given as the source filed them. Unless noted, calls follow the shape of the dose curve; as a rule, active = well fitted curve in the direction sought with a large enough effect; inconclusive = small, poorly fitted or top-dose-only effect, or another doubt; inactive = no such curve, though single readings can be large; an effect the other way counts as inactive or inconclusive.

Chain of Glutathione peroxidase 1 (Homo sapiens) (P07203 whole entry, looked up): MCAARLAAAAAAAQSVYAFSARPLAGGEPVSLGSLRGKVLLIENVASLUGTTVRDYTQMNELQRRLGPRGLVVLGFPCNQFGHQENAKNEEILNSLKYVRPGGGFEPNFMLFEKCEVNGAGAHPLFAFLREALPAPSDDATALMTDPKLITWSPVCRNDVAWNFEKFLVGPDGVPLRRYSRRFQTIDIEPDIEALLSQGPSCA
Chain of Phospholipid hydroperoxide glutathione peroxidase GPX4 (Homo sapiens) (P36969 whole entry, looked up): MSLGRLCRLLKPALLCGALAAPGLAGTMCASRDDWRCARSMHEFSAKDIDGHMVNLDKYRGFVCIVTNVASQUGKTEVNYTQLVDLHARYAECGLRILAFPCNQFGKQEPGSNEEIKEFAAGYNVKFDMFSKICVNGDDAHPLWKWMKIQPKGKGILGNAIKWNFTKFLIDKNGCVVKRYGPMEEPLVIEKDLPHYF
Chain of Luciferin 4-monooxygenase (Photinus pyralis) (P08659 whole entry, looked up): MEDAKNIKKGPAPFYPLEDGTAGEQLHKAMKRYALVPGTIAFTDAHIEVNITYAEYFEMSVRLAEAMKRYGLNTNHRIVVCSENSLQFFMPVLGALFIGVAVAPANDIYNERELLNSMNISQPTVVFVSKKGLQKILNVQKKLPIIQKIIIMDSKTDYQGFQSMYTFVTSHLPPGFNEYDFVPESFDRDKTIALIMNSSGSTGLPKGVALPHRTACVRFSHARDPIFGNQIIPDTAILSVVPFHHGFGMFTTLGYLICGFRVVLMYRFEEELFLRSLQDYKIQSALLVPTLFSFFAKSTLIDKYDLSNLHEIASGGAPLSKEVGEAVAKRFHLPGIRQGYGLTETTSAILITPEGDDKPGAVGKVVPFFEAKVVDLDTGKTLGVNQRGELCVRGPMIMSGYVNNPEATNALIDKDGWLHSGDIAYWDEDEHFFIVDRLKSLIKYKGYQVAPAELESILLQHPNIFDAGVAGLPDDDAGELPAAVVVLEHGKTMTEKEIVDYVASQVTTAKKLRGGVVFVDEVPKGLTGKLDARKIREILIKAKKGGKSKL
Chain of Cytochrome P450 2D6 (Homo sapiens) (P10635 whole entry, looked up): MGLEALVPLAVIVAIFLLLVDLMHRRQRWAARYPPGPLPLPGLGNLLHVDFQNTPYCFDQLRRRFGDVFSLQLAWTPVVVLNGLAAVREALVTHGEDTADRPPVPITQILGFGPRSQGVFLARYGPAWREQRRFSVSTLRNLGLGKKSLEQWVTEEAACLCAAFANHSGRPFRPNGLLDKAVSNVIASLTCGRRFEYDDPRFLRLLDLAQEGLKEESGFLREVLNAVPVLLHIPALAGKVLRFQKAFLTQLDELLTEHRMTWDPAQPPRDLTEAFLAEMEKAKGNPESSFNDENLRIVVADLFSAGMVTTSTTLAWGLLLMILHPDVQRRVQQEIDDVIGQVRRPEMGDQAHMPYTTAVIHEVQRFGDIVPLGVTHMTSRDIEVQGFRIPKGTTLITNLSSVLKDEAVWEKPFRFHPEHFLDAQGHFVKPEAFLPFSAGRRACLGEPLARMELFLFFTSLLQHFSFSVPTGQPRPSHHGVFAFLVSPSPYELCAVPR
Chain of Furin (Homo sapiens) (P09958 whole entry, looked up): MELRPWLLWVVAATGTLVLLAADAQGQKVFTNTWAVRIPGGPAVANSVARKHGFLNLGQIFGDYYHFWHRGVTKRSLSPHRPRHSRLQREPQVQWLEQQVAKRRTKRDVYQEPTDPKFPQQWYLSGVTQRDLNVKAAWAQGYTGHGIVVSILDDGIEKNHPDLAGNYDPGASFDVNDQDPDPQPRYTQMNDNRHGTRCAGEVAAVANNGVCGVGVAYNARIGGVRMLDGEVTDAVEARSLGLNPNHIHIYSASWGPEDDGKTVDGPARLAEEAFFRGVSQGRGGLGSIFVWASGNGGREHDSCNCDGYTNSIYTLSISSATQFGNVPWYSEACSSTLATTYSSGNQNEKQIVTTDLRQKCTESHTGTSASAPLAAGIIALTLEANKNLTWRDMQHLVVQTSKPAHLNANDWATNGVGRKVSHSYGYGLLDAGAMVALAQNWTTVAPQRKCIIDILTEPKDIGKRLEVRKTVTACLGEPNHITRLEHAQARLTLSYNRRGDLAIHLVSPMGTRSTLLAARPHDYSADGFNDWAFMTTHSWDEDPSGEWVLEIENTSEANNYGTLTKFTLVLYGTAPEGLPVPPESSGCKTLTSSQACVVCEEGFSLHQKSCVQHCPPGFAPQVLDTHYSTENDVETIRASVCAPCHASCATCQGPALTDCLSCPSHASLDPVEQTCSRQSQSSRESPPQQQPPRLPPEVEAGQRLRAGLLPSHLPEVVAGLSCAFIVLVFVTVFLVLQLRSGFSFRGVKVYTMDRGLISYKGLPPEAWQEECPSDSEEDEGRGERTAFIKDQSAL
Chain of Cytochrome P450 2C9 (Homo sapiens) (P11712 whole entry, looked up): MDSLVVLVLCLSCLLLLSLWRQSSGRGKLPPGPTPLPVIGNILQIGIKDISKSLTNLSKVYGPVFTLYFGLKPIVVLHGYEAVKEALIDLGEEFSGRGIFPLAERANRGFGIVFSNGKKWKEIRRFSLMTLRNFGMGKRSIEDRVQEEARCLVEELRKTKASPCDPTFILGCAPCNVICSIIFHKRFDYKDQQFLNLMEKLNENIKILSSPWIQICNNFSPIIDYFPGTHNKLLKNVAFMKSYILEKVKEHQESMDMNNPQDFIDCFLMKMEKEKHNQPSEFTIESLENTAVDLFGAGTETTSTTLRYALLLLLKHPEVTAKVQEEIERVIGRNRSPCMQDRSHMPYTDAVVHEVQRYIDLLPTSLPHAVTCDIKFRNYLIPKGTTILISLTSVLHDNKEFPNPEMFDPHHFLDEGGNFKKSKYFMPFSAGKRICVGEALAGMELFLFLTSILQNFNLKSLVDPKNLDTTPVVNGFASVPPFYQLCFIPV

In the case of `CCOP(=S)(OCC)SCSc1ccc(Cl)cc1`, the Potency entry (in [1]; in [3]; in [6]; in the experiment on astro) was “inactive” each time. In addition, the max response in experiment [2] is -1.21% (inactive); in the experiment on KB-3-1, -9.26% (inactive). Also, the figures for the Potency in [4] and in [5] were 9.52 µM (active) and 0.213 µM (active), respectively.

As for `CCc1cc(OC)c(C[C@@H](C)N)cc1OC`, the max response in experiment [2] was 0.694% (inactive); in the experiment on KB-3-1 it was -13.5% (inactive). Also, the Potency result (in [3]; in the experiment on astro) was “inactive” throughout.

For `Cc1ccc2c(c1)[C@]13CCCC[C@@H]1[C@H](C2)N(C)CC3`, the max response in [2] is -5.26% (inactive); in the experiment with KB-3-1, -5.13% (inactive). The Potency entry (in the experiment with Furin (Homo sapiens); in experiment [8]; in [9]; in [12]; in experiment [13]; in [14]) was “inactive” throughout. Besides, the Potency result in the experiment with astro was “inactive”. The result in experiment [7], in experiment [10] and in experiment [11] was inactive.

For the molecule `C/C=C(\CC)C(=O)NC(N)=O`, the Potency result (in experiment [1]; in [3]; in [6]; with astro) was “inactive” in each case. Also, the max response in [2] was -0.86% (inactive); with KB-3-1, -1.21% (inactive).

As for `C=CCC1([C@@H](C)CCC)C(=O)NC(=O)NC1=O`, the Potency result (in experiment [1]; in [3]; in [6]; with astro) was “inactive” in each case. For the same molecule, the max response in experiment [2] is 0.546% (inactive); in the experiment on KB-3-1 it was -4.55% (inactive).

With `O.O.O.O=C([O-])C(O)C(O)C(=O)[O-].O=C([O-])C(O)C(O)C(=O)[O-].[K+].[K+].[Sb].[Sb]` (configuration not stated), the Potency in experiment [2] is 0.708 µM (active); in experiment [3], 8.2 µM (active). In the experiment on KB-3-1, the max response is -33.9% (inactive).

As for `CN1CCN=C(c2ccccc2)c2cc(Cl)ccc21`, the Potency entry (in experiment [1]; in experiment [3]; in the experiment on astro) was “inactive” in each case. For the same molecule, the max response in [2] was 0.139% (inactive); in the experiment on KB-3-1, 8.16% (inactive).

For the molecule `CNC(C)CC1CCCCC1` (configuration not stated), the Potency result in experiment [1], in experiment [3], in experiment [15], in experiment [12], in [13] and in [14] was “inactive” each time. Besides, the Potency result (in experiment [6]; with astro) was “inactive” throughout. The max response was -3.52% (inactive) in [2] and -19.8% (inactive) in the experiment on KB-3-1. Further, the outcome in experiment [10] was inactive. The outcome in experiment [11] was “inactive [at 85.7 µM]”. Also, in [16], the activity change, negative = inhibition is -28.6% [at 85.7 µM].

Take `C[C@]12CCC(=O)C[C@@H]1CC[C@@H]1[C@@H]2CC[C@@]2(C)[C@H]1CC[C@]2(C)O`: the max response in experiment [2] was -5.63% (inactive); in the experiment with KB-3-1 it was -6.75% (inactive). In addition, the Potency result (in [6]; with astro) was “inactive” throughout.

Take `C[C@@H]1[C@H]2Cc3ccc(O)cc3[C@]1(C)CCN2C`: the max response was -6.63% (inactive) in experiment [2] and -14.3% (inactive) in the experiment on KB-3-1. Also, the Potency entry (in experiment [3]; in experiment [6]; with astro) was “inactive” throughout.

For the molecule `CC(C)C[C@H]1C(=O)N2CCC[C@H]2[C@]2(O)O[C@](NC(=O)[C@@H]3C[C@@H]4c5cccc6[nH]cc(c56)C[C@H]4N(C)C3)(C(C)C)C(=O)N12`, the Potency entry in [17], in [15], in experiment [12] and in [13] was “inactive” throughout. Besides, the call in experiment [10] and in [11] was inactive. In addition, the max response with KB-3-1 was -14.2% (inactive).

Regarding `Cc1nnc2n1-c1sc(Br)cc1C(c1ccccc1Cl)=NC2`, the Potency entry in experiment [1], in experiment [15], in [12], in experiment [13] and in experiment [14] was “inactive” each time. For the same molecule, the results for the max response (in experiment [2]; in the experiment on KB-3-1) were 6.14% (inactive) and -25.2% (inactive), respectively. Also, the outcome in experiment [10] and in [11] was inactive.
